Results filed as inconclusive are left out. The source made the active and inactive calls. The call rests on the fitted dose curve; in most records, active means well fitted cell-killing curve with a large enough effect in the repeat runs; inconclusive means weak or mixed curves, or effect the other way; inactive means no such curve, though single readings can be large or run the other way.
Experiment: qHTS assay to identify small molecule agonists of the RXR signaling pathway - cell viability counter screen (AID 1159529); further: nearly all actives have a fitted effect of over 50% in size
Settings: RXR-alpha-bla HEK293T viability, CellTiter-Glo, 16 h; series mostly up to 76.8 µM
Source text: National Center for Advancing Translational Sciences [NCATS]
NIH Chemical Genomics Center [NCGC]
U.S. Environmental Protection Agency [EPA]
National Institutes of Environmental Health Sciences [NIEHS]
National Toxicology Program [NTP]
U.S. Food and Drug Administration [FDA]
The Retinoid X receptor (RXR), a nuclear hormone receptor expressed in liver, spleen, placenta, epidermis, central nervous system. These receptors are able to form homo and heterodimers with other nuclear receptors and due to this heterodimerizing ability, RXR functions as master regulators producing diverse physiological effects. Three subtypes of RXR exist; alpha, beta and gamma. Retinoid X receptor alpha (RXR-alpha) has potential roles in metabolic signaling pathways, skin alopecia, dermal cysts, cardiac development, insulin sensitization etc. Therefore screening environmental chemicals on RXR-alpha signaling can be used for the studies focused on such therapeutic applications. For quantification of RXR-alpha ligands signaling, GeneBLAzer RXR alpha-UAS-bla HEK 293T (Life Technologies, Carlsbad, CA) cells containing a beta-lactamase reporter-gene under control of Retinoid X receptor-alpha response element were used to screen Tox21 10K library. The cytotoxicity of the Tox21 compound library against the RXR-alpha HEK 293T cell line was tested in parallel by measuring cell viability using CellTiter-Glo assay (Promega Corporation, Madison, WI) in the same wells.
Tox21 Assay Protocol Summary:
RXR-alpha HEK 293T cells were dispensed at 2,000 cells/6 uL of assay medium containing 2% charcoal-stripped FBS using a Multidrop Combi (ThermoFisher Scientific, Waltham, MA) dispenser. The assay was performed in black wall/clear-bottom 1536-well plates (Greiner Bio-One North America Inc. Monroe, NC). Tetraoctyl ammonium bromide was used as a positive control in the cytotoxicity screen. After the assay plates were incubated at 37 C and 5% CO2 for 5 hr, 23 nL of compounds dissolved in DMSO, positive control or DMSO only were transferred to the assay plate by a Pintool station (Kalypsys, San Diego, CA). The assay plates were incubated at 37 C and 5% CO2 for 16 hr. One uL of LiveBLAzer B/G FRET substrate (Life Technologies) was added using a Flying Reagent Dispenser (FRD) (Aurora Discovery, San Diego, CA) and the plates were incubated at room temperature for 2 hr. Fluorescence intensity (405 nm excitation, 460/530 nm emission) was measured using an Envision plate reader (PerkinElmer, Shelton, CT). For cytotoxicity, 4 uL/well of CellTiter-Glo reagent was added into the assay plates using an FRD. After 30 min incubation at room temperature, the luminescence intensity was measured using a ViewLux plate reader (PerkinElmer).

Row | SMILES | outcome
1 | COc1ccc(C)cc1N | inactive
2 | CCCCCCC=O | inactive
3 | O=C(O)c1ccc(S(=O)(=O)N(Cl)Cl)cc1 | inactive
4 | C=CC(C)CCCC(C)(C)O (stereo not given) | inactive
5 | C=CCCCCCCCCC(=O)O | inactive
6 | CCOCC(=O)O | inactive
7 | O=C(O)c1cc2ccccc2cc1O | inactive
8 | N#Cc1ccccc1 | inactive
9 | COCCOC(=O)c1ccccc1C(=O)OCCOC | inactive
10 | CCNC(=S)NCC | inactive
11 | OCc1ccccc1 | inactive
12 | CC(C)(C#N)c1cc(Cn2cncn2)cc(C(C)(C)C#N)c1 | inactive
13 | CCCCCCO | inactive
14 | NCCNCCN | inactive
15 | COc1ccc([N+](=O)[O-])cc1N | inactive
16 | CCOCCOCCOCCO | inactive
17 | O=C(O)CCCCCCCCC(=O)O | inactive
18 | Nc1nc(N)nc(-c2ccccc2)n1 | inactive
19 | CC(=O)c1ccc(O)cc1 | inactive
20 | CC(C)=CCl | inactive

Row | SMILES | outcome
21 | COC(=O)CCCC(=O)OC | inactive
22 | CC1(C)CC(N)CC(C)(CN)C1 (stereo not given) | inactive
23 | C[C@]12CCC(=O)C=C1CC[C@@H]1[C@@H]2[C@@H](O)C[C@@]2(C)[C@H]1CC[C@]2(O)C(=O)CO | inactive
24 | CNC(=S)N(C)C | inactive
25 | CSc1ccc(Cl)cc1 | inactive
26 | CC1(C)OC[C@@H]2O[C@@]3(C(=O)O)OC(C)(C)O[C@H]3[C@@H]2O1 | inactive
27 | CC(C)OC(=O)COc1ccc(Cl)cc1Cl | inactive
28 | O=C(O)/C=C/C(=O)O | inactive
29 | COc1ccccc1OCC(O)CO (stereo not given) | inactive
30 | CCc1ccccc1CC | inactive
31 | CC(C)CC(C)O (stereo not given) | inactive
32 | Cc1ccc([N+](=O)[O-])cc1S(=O)(=O)O | inactive
33 | CCNc1ccccc1 | inactive
34 | CCCCCCCCCCN | inactive
35 | O=S(=O)(O)c1ccc(N=Nc2c(O)ccc3cc(S(=O)(=O)O)ccc23)cc1 | inactive
36 | C[C@]12CC[C@@H]3c4ccc(O)cc4CC[C@H]3[C@@H]1C[C@@H](O)[C@@H]2O | inactive
37 | COc1ccc(CCC(C)=O)cc1 | inactive
38 | CC(C)OP(=O)(CP(=O)(OC(C)C)OC(C)C)OC(C)C | inactive
39 | COc1cc(OC)c(C(=O)CCCN2CCCC2)c(OC)c1 | inactive
40 | Brc1ccc(Br)c(Br)c1 | inactive
